The values below come from PubChem BioAssay (Tox21).

Structures are written as SMILES. A number with no mark means an inactive call. Inconclusive results are not listed. The source made the active and inactive calls. Unless noted, calls follow the shape of the dose curve; as a rule, active = well fitted curve in the direction sought with a large enough effect in the repeat runs; inconclusive = weak or mixed curves; inactive = no such curve, though single readings can be large; an effect the other way counts as inactive or inconclusive.

The nature of test [1]: qHTS assay to identify small molecule antagonists of the constitutive androstane receptor (CAR) signaling pathway - cell viability counter screen (AID 1224837). Also: nearly all actives have a fitted effect of over 45% in size. The essentials:
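CITCO at 50 nM final was added alongside compounds (15 concentrations) to double-stable hCAR/CYP2B6-2.2kb HepG2 cells. Following 23 hr at 37 C, cell viability was quantified by CellTiter-Fluor fluorescence intensity.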
A general note: qHTS replaces the single test concentration by a dilution series.

Test [2] deals with Nuclear receptor subfamily 1 group I member 3 (Homo sapiens) (UniProt Q14994). The experiment in a line: qHTS assay to identify small molecule agonists of the constitutive androstane receptor (CAR) signaling pathway (AID 1224839). Also: nearly all actives have a fitted effect of over 15% in size. Also: potency is read from the fitted curve at half-maximal effect. The essentials: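 Luminescence read-out (ONE-Glo, 30 min, room temperature) from double-stable HepG2-CYP2B6-hCAR cells exposed 24 h to 15-point compound series in presence of 0.75 uM PK11195 final.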
Chain of Nuclear receptor subfamily 1 group I member 3 (Homo sapiens) (Q14994 whole entry, looked up): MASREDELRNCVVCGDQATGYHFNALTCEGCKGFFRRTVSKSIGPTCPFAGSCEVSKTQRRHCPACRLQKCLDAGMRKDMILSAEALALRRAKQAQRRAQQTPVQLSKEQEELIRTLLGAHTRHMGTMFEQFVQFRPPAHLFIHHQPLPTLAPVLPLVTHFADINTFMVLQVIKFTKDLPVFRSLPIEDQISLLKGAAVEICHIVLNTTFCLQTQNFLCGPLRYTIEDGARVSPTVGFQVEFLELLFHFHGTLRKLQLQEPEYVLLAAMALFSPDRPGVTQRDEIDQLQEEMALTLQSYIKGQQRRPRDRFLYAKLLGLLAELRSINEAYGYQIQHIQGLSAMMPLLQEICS

Test [3] is described as follows: qHTS assay to identify small molecule antagonists of the estrogen related receptor signaling pathway with the pleiotropic PPARgamma coactivator (PGC) from Tox21 10K library - cell viability counter screen (AID 1224840; active = well fitted cell-killing curve with a large enough effect in the repeat runs, not every such curve was filed as active; also: nearly all actives have a fitted effect of over 40% in size). A digest of the protocol:
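Readout: fluorescence intensity from CellTiter-Fluor after 30 min at 37 C/5% CO2. Preceded by 17.5 h treatment of PGC/ERR cells with DMSO-dissolved compounds, added 6 h post-seeding.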

Test [4] addresses Thyrotropin receptor (Homo sapiens) (UniProt P16473). The experiment in a line: qHTS assay to identify small molecule agonists of the thyroid stimulating hormone receptor (TSHR) signaling pathway (AID 1224843; calls by dose curve; also: nearly all actives have a fitted effect of over 45% in size). The essentials:
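Compounds are titrated over 15 concentrations, in triplicate, onto TSHR-HEK293 cells seeded at 800/well. Plates sit 30 min at room temperature before cAMP-d2 and anti-cAMP cryptate are added; signal is read after a further hour.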

The nature of test [5]: qHTS assay to identify small molecule agonists of the hypoxia (HIF-1) signaling pathway - cell viability counter screen (AID 1224844; calls by dose curve; also: nearly all actives have a fitted effect of over 50% in size). The essentials: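 In this counter screen, HRE-bla ME-180 cell viability after 17 hrs of compound exposure at 37C was read by CellTiter-Glo luminescence, multiplexed with the beta-lactamase reporter measurement.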
The nature of test [6]: qHTS assay to identify small molecule agonists of H2AX (AID 1224845; active = well fitted activation curve with a large enough effect in the signal ratio in the repeat runs, not every such curve was filed as active; the % refers to the signal ratio). A digest of the protocol:
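Wild-type CHO-K1 cells plated overnight, then exposed 3 hr at 37C to compounds at 15 concentrations (0.76% DMSO). Lysed, then HTRF anti-pH2AX(S139)-cryptate/anti-H2AX-d2 detection after 24 hr at room temperature; emissions 665 and 620 nm.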

Test [7] can be described thus: qHTS assay to identify small molecule agonists of the hypoxia (HIF-1) signaling pathway (AID 1224846; active = well fitted activation curve with a large enough effect in the signal ratio in the repeat runs, not every such curve was filed as active; the % refers to the signal ratio). A digest of the protocol:
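ME-180 HRE-bla reporter cells; compounds in DMSO, 17 h at 37C; read-out beta-lactamase via CCF4-AM FRET.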

Test [8] in a line: qHTS assay to identify small molecule agonists of H2AX - cell viability counter screen (AID 1224847; calls by dose curve; also: top concentration of the series differs between compounds; nearly all actives have a fitted effect of over 30% in size). The essentials:
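CHO-K1 wt, 1000 cells/well, o/n 37C; cpds 15 conc, 3 h 37C, 0.76% DMSO; CellTiter-Glo, 30 min RT, luminescence.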

Test [9] in a line: qHTS RealTime-Glo MT Cell Viability Assay in HepG2 cells - 24 hour (AID 1224867). Also: nearly all actives have a fitted effect of over 50% in size. The essentials:
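Real-time, nonlytic viability: 600 HepG2 cells/well mixed with NanoLuc enzyme plus prosubstrate; 5 h settle, compound (DMSO) added by pintool; luminescence monitored over 40 h at 37 C.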

Test [10] can be described thus: qHTS RealTime-Glo MT Cell Viability Assay in HEK293 cells - 32 hour (AID 1224868). Also: top concentration of the series differs between compounds; nearly all actives have a fitted effect of over 50% in size. A digest of the protocol: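 Cells + reagent dispensed (600 cells/well, HEK293) → 5 h at 37 C/5% CO2 → 23 nL compound in DMSO pinned → 40 h at 37 C → luminescence read at 0, 8, 16, 24, 32, 40 h.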
Test [11] in a line: A CellTox Green Cytotoxicity Assay to monitor cytotoxicity in HEK293 cells - 0 hour (AID 1224869). Also: nearly all actives have a fitted effect of over 50% in size. Also: potency is read from the fitted curve at half-maximal effect. A digest of the protocol:
(§1)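 Real-time, in one plate: 600 HEK293 cells/well with dead-cell DNA dye, pinned compound after 5 h, 37 C incubation over 40 h; viable cells give no appreciable fluorescence.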

The nature of test [12]: qHTS RealTime-Glo MT Cell Viability Assay in HepG2 cells - 40 hour (AID 1224870). Also: nearly all actives have a fitted effect of over 50% in size. The essentials: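 HepG2 cells mixed with RealTime-Glo MT reagents (NanoLuc plus cell-permeant prosubstrate) were seeded at 600 cells/well, incubated 5 h at 37 C/5% CO2, then pinned with compounds in DMSO; nonlytic luminescence tracked viability during 40 h treatment.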
Test [13] can be described thus: A CellTox Green Cytotoxicity Assay to monitor cytotoxicity in HEK293 cells - 40 hour (AID 1224871). Also: nearly all actives have a fitted effect of over 45% in size. Also: potency is read from the fitted curve at half-maximal effect. A digest of the protocol: as §1
Test [14] can be described thus: qHTS assay to identify small molecule agonists of the constitutive androstane receptor (CAR) signaling pathway - cell viability counter screen (AID 1224836). Also: nearly all actives have a fitted effect of over 45% in size. A digest of the protocol:
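Viability read-out: CellTiter-Fluor fluorescence after 23 h compound exposure at 37 C/5% CO2 in double-stable HepG2-CYP2B6-hCAR cells, with PK11195 present at 0.75 uM final; compounds tested in 15-point titration.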

A short description of test [15]: qHTS assay to identify small molecule antagonists of the estrogen related receptor signaling pathway with the pleiotropic PPARgamma coactivator (PGC) from Tox21 10K library (AID 1224841; call rule not given here). A digest of the protocol: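 One-Glo luminescence, measured after half an hour at room temperature, quantified reporter output of PGC/ERR cells. These had been plated at 2,000 per well, incubated 6 h, dosed with compounds in DMSO, then kept 18 h at 37 C.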

A short description of test [16]: qHTS assay to identify small molecule agonists of the estrogen related receptor signaling pathway with the pleiotropic PPARgamma coactivator (PGC) from Tox21 10K library (AID 1224842). Also: nearly all actives have a fitted effect of over 15% in size. A digest of the protocol: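 PGC/ERR reporter cells (NTP line) were seeded 2,000 per well, rested 6 h at 37 C/5% CO2, then pin-dosed with compounds in DMSO for 18 h at 37 C; luciferase read by One-Glo luminescence after 30 min at room temperature.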

Test [17] is described as follows: qHTS assay to identify small molecule antagonists of the estrogen related receptor (ERR) signaling pathway from Tox21 library (AID 1224848). Also: nearly all actives have a fitted effect of over 50% in size. The essentials: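 First, 2,000 ERR cells per well were plated and held 6 h at 37 C/5% CO2. Next, compounds in DMSO were pinned in and left 18 h at 37 C. Finally, ONE-Glo was added and luminescence read after 30 min at room temperature.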

The nature of test [18]: qHTS assay to identify small molecule agonists of the estrogen related receptor (ERR) signaling pathway from Tox21 library (AID 1224849; calls by dose curve; also: nearly all actives have a fitted effect of over 15% in size). Particulars: ERR reporter cell line, ONE-Glo luciferase, 18 h; at 92.4 µM (top of the series) unless noted. A digest of the protocol:
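Luciferase activity in ERR pathway reporter cells served as the agonist readout; exposure lasted 18 h at 37 C, with ONE-Glo detection after 30 min at room temperature.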

Test [19] concerns the target Nuclear receptor subfamily 1 group I member 3 (Homo sapiens) (UniProt Q14994). In words: qHTS assay to identify small molecule antagonists of the constitutive androstane receptor (CAR) signaling pathway (AID 1224838). Also: nearly all actives have a fitted effect of over 40% in size. A digest of the protocol: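 Inhibition of CITCO-driven (50 nM final) CYP2B6 reporter expression is measured in HepG2 cells stably carrying hCAR. Fifteen compound concentrations are applied for 24 h at 37 C, followed by luciferase luminescence.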
% is scaled to controls: 0 for no effect and ±100 for the full control effect.

Chain of Thyrotropin receptor (Homo sapiens) (P16473 whole entry, looked up): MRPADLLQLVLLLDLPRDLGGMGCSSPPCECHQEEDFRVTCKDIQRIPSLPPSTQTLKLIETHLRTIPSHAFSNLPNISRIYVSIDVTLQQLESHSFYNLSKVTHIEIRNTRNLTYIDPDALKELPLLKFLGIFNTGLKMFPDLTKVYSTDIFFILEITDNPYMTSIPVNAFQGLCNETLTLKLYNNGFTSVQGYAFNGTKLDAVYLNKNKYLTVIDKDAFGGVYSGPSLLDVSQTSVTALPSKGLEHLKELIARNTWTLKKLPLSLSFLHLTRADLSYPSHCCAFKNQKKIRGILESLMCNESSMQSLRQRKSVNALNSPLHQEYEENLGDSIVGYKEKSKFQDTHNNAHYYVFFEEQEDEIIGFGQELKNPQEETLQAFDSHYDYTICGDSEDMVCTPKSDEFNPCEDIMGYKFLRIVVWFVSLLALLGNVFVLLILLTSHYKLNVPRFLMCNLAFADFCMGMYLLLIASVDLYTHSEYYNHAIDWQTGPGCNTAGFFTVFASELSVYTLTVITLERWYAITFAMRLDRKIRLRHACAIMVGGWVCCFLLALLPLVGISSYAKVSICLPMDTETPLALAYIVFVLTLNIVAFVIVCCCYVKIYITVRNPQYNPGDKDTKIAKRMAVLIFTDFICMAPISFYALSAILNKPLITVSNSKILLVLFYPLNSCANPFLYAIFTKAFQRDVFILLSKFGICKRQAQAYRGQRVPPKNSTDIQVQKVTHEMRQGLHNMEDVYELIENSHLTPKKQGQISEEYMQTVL

In the case of `Cc1cc(NS(=O)(=O)c2ccc(N)cc2)nc(C)n1`, the Potency entry in [1], in test [3], in test [4], in [5], in test [6] and in [8] was “inactive” in each case. The Potency entry in test [9], in test [10], in [11], in test [12] and in test [13] was “inactive” each time. For the same compound, in test [2], the Potency is 11.9 µM (active). Moreover, the compound was called inactive in test [7].

As for `C=CC(C)(O)CC/C=C(\C)CCC=C(C)C` (centres undefined), the Potency result in test [14], in test [1], in [3], in [6], in test [8] and in test [9] was “inactive” throughout. In addition, the Potency result in test [10] and in test [12] was “inactive” each time. Further, the compound was called inactive in test [7]. Besides, in [13], the Potency is 49 µM (active).

`CCc1nnc(NS(=O)(=O)c2ccc(N)cc2)s1`: the Potency entry in [14], in test [1], in [2], in test [3], in [15] and in [16] was “inactive” throughout. In addition, the Potency result in [4], in [5], in [6], in test [17], in test [9] and in test [11] was “inactive” throughout. Further, the Potency entry in [12] and in [13] was “inactive” each time. Besides, the compound was classed as inactive in [7]. For the same compound, the activity change, positive = activation in test [18] was 2.74% [at 42.5 µM].

As for `NC1=NCC2c3ccccc3Cc3ccccc3N12` (centres undefined), the Potency result in test [14], in test [1], in test [19], in test [3], in test [5] and in [6] was “inactive” throughout. The Potency result in [8], in test [9], in [10], in test [11], in test [12] and in [13] was “inactive” in each case. In addition, the result in test [7] was inactive.

For the compound `CCCCCCCCc1ccc(S(=O)(=O)O)cc1`, the Potency entry in [14], in test [19], in test [2], in test [3], in test [4] and in test [8] was “inactive” each time. Also, the Potency result in [9], in test [10] and in [12] was “inactive” in each case. Besides, the Potency in test [13] is 54.5 µM (active).

As to `CCCCCCCCCCCCOCCOS(=O)(=O)O`, the Potency entry in test [14], in test [19], in test [2], in [3], in test [15] and in [16] was “inactive” in each case. For the same compound, the Potency result in test [4], in test [8], in test [9], in [11] and in test [12] was “inactive” throughout. For the same compound, in [18], the activity change, positive = activation was -29.3%. In addition, the Potency in test [13] was 24.5 µM (active).

Turning to `OCCN1CCN(CCO)CC1`, the Potency entry in test [14], in test [1], in [3], in test [4], in test [5] and in test [6] was “inactive” each time. In addition, the Potency entry in test [8], in [9], in test [10], in test [11], in [12] and in test [13] was “inactive” each time. Moreover, the compound was called inactive in test [7].

Regarding `O=C(O)[C@@H](O)[C@H](O)[C@H](O)[C@@H](O)C(=O)O`, the Potency result in [14], in [1], in test [3], in [15], in test [16] and in test [4] was “inactive” throughout. Besides, the Potency result in test [6], in test [8], in [17], in test [9], in test [10] and in [11] was “inactive” throughout. Besides, the Potency result in [12] and in [13] was “inactive” in each case. Moreover, the compound was classed as inactive in test [7]. The activity change, positive = activation in [18] was 4.4% [at 42.5 µM].

As to `CN(C)C(=O)NC1(c2ccccc2)CCN(CCC[C@]2(c3ccc(Cl)c(Cl)c3)CCCN(C(=O)c3ccccc3)C2)CC1`, the viability change, negative = cytotoxic in test [14] is -28.7% [at 19 µM]. In addition, in test [19], the activity, negative = inhibition is -20.2% [at 19 µM]. Moreover, the activation in test [4] was -9.82% [at 19 µM]; in test [7], 0.323% [at 15.8 µM]. Besides, the activation (H2AX phosphorylation) in [6] is 5.48% [at 31.6 µM]. For the same compound, the figures for the activity change, negative = cytotoxicity in test [8] and in [9] were -0.817% [at 31.6 µM] and -9.68% [at 15.8 µM], respectively. In addition, the cytotoxicity in test [11] is -1.6% [at 15.8 µM]. For the same compound, the activity change, negative = cytotoxic in [12] is -4.9% [at 15.8 µM]. The cytotoxicity increase in [13] was 31% [at 15.8 µM].

For the compound `Cc1ccc(C=O)s1`, the Potency result in test [14], in [19], in test [2], in test [3], in [15] and in test [16] was “inactive” in each case. Further, the Potency result in [5], in test [8], in test [17], in test [9] and in [10] was “inactive” in each case. The result in [7] was inactive. The activity change, positive = activation in test [18] is 3.35%. The Potency in [11] was 24.5 µM (active); in test [13] it was 43.6 µM (active).
